This note sets out measurements from PubChem BioAssay.

Assay [1] deals with Human papillomavirus type 1a protein E7 (residues 44-93). Briefly: small molecules binding HPV E7 44-93 – biochemical, small-molecule microarray, residues 44-93, 635 nm fluorescence, primary screen (AID 1108).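 Also: E7 fragment applied at 1 µg/mL in TBST for 1 h at 4 C; score combines spot fluorescence with its signal to noise ratio.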 As to conditions: fluorescence 635 nm, higher = more signal.
Assay [2] can be described thus: hepatitis C replication reporter changes, two-sided – Huh7 cells, luciferase reporter, HCV replication inhibitor project, primary screen (AID 1109).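 Also: huh7 hepatoma cells harbouring a luciferase neomycin HCV replicon reporter; luciferase luminescence as measure of HCV replicon replication; test concentration not given here.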 The following applies: Huh7 HCV replicon luciferase reporter, 48 h; higher = more signal.
For assay [3], the target named is Left-right determination factor 2 (Homo sapiens) (UniProt O00292). The assay can be described thus: small molecules binding LEFTY2 protein – biochemical, small-molecule microarray, 635 nm fluorescence scan, primary screen (AID 1110). As to conditions: higher = more signal.
For assay [4], the target named is Calmodulin-1 (Homo sapiens) (UniProt P0DP23). The assay can be described thus: small molecules binding calmodulin-1 with EGTA – biochemical, small-molecule microarray, Cy5-labelled CALM1, profiling panel (AID 1111).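 Also: labelled calmodulin applied in Tris saline Tween buffer holding calcium plus EGTA and DTT.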 As to conditions: Cy5-CALM1 binding fluorescence, higher = more signal.
Assay [5] has the same target. Briefly: small molecules binding Ca-loaded calmodulin-1 – biochemical, small-molecule microarray, Cy5-labelled CALM1, plus calcium, artefact control for SMM control-protein annotation, profiling panel (AID 1112).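 Also: score merges spot fluorescence with signal to noise from triplicate slides.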 The following applies: Cy5-CALM1 binding fluorescence, higher = more signal.
Assay [6] is described as follows: probe aWnt5a binding to arrayed compounds – biochemical, biotinylated probe, 635/667 nm fluorescence, primary screen (AID 1113).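 Also: score merges 667 nm fluorescence intensity with signal-to-noise per printed feature.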 The following applies: small-molecule microarray, higher = more signal.
Assay [7] in a line: probe aShh binding to arrayed compounds – biochemical, biotinylated probe, 635/667 nm fluorescence, primary screen (AID 1114).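 Also: probe is biotin-labelled aShh protein from a stem cell growth factor screen; measures binding of labelled protein to compounds printed on the slide; score merges feature fluorescence at 667 nm with signal-to-noise.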 The following applies: small-molecule microarray, higher = more signal.
The nature of assay [8]: probe aNog binding to arrayed compounds – biochemical, biotinylated probe, 635/667 nm fluorescence, primary screen (AID 1115).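 Also: probe is biotinylated aNog protein used at 0.15 µg/mL for 1 h at 4 C; z-score combines 667 nm fluorescence of each spot with its signal to noise.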 As to conditions: small-molecule microarray, higher = more signal.
Assay [9] concerns the target Torsin-1A-interacting protein 1 (Homo sapiens) (UniProt Q5JTV8). The assay can be described thus: compound microarray binding of lysate hLAP1 – cell lysate, small-molecule microarray, COS7 lysate, 635/667 nm fluorescence, primary screen (AID 1116). The following applies: 635 nm fluorescence, higher = more signal.
The target of assay [10] is Alpha-bungarotoxin (Bungarus multicinctus) (UniProt P60615). The assay can be described thus: compounds binding labelled alpha-BTX control protein – biochemical, small-molecule microarray, Alexa647 label, 635/667 nm fluorescence, artefact control for SMM control protein annotation, profiling panel (AID 1117). As to conditions: alpha-BTX-A647 binding fluorescence, higher = more signal.

For a further assay, the target named is Albumin (Bos taurus) (UniProt P02769). Briefly: compounds binding labelled BSA control protein – biochemical, small-molecule microarray, Alexa647 label, 635/667 nm fluorescence, artefact control for SMM control protein annotation, profiling panel (AID 1118).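 Also: score merges 667 nm emission intensity and signal-to-noise per printed compound spot.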 The following applies: BSA-A647 binding, fluorescence 635 nm, higher = more signal.
A short description of assay [11]: probe aXIP binding to arrayed compounds – biochemical, NeuroSMM set, 635/667 nm fluorescence, primary screen (AID 1119).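 Also: probe is the protein aXip251-270 applied at 1 µg/mL to compound-printed slides; binding of probe to printed compounds measured as 667 nm fluorescence plus signal to noise.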 The following applies: small-molecule microarray, higher = more signal, called active from +8 up or from −8 down.
Assay [12] can be described thus: probe aNOTCH3 binding on compound microarray – biochemical, small-molecule microarray, 635/667 nm fluorescence, primary screen (AID 1120).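 Also: probe is a biotin-tagged antibody raised against NOTCH3 rather than NOTCH3 protein; score merges spot fluorescence near 667 nm with spot signal to noise.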 As to conditions: higher = more signal.
Assay [13] is described as follows: probe aNOTCH2 binding on compound microarray – biochemical, small-molecule microarray, 635/667 nm fluorescence, primary screen (AID 1121).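 Also: score merges feature fluorescence read at 667 nm with its signal to noise.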 The following applies: higher = more signal.
The target in assay [14] is Carbonic anhydrase 2 (Homo sapiens) (UniProt P00918). Briefly: compounds binding carbonic anhydrase 2 – biochemical, small-molecule microarray, Alexa647-labelled CAII, profiling panel (AID 1122). As to conditions: CAII-A647 binding fluorescence, higher = more signal.
The nature of assay [15]: COS7 lysate on small-molecule microarray, probe aHis, 635 nm (AID 1123).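 Also: z-score combines 667nm fluorescence intensity with signal-to-noise per printed compound spot.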 The following applies: COS7 cell lysate, fluorescence, higher = more signal.
A short description of assay [16]: probe aLAP1 signal on lysate-treated microarray – cell lysate, small-molecule microarray, COS7 lysate, primary screen (AID 1124).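 Also: lysate comes from COS7 cells expressing LAP1 and is applied at 0.3 µg/mL; score merges spot fluorescence near 667 nm with signal-to-noise over triplicate slides.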 The following applies: probe aLAP1, fluorescence, higher = more signal.
Another assay concerns Sam68 (KHDRBS1). Briefly: compounds binding KHDRBS1 protein – biochemical, small-molecule microarray, 635 nm fluorescence, primary screen (AID 1125).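 Also: score merges 667 nm channel intensity with signal to noise over triplicate slides.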 The following applies: higher = more signal.
In assay [17] the test system is Chordin-like protein 2 (CHRDL2). The assay can be described thus: compounds binding chordin-like 2 – biochemical, small-molecule microarray, 635 nm fluorescence, primary screen (AID 1126).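 Also: printed compound slides probed with Chrdl2 protein at 4 µg/mL for 1 h at 4 C; score merges 667 nm emission intensity with signal to noise over three replicate slides.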 As to conditions: fluorescence 635 nm, higher = more signal.
Assay [18] deals with Concanavalin-A (Canavalia ensiformis) (UniProt P02866). The assay can be described thus: compounds binding concanavalin A lectin – biochemical, small-molecule microarray, Alexa647 label, 635 nm, artefact control for SMM control protein annotation, primary screen (AID 1127).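 Also: z combines 667 nm emission intensity with signal-to-noise across three replicate slides.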 The following applies: ConA-A647 binding fluorescence, higher = more signal.

Structures are written as SMILES. Calls of active or inactive are those of the source.

Chain of Concanavalin-A (Canavalia ensiformis) (P02866 whole entry, looked up): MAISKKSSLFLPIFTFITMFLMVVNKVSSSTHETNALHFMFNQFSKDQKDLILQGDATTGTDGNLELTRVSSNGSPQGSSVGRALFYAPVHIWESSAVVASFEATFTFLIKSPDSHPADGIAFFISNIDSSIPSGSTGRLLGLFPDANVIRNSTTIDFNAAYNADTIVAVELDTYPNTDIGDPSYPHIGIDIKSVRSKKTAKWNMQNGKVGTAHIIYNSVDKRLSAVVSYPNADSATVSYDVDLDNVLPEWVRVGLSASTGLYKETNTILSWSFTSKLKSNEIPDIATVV
Chain of Alpha-bungarotoxin (Bungarus multicinctus) (P60615 whole entry, looked up): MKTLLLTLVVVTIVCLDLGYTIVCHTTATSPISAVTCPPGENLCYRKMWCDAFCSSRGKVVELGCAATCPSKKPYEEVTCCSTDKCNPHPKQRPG
Chain of Albumin (Bos taurus) (P02769 whole entry, looked up): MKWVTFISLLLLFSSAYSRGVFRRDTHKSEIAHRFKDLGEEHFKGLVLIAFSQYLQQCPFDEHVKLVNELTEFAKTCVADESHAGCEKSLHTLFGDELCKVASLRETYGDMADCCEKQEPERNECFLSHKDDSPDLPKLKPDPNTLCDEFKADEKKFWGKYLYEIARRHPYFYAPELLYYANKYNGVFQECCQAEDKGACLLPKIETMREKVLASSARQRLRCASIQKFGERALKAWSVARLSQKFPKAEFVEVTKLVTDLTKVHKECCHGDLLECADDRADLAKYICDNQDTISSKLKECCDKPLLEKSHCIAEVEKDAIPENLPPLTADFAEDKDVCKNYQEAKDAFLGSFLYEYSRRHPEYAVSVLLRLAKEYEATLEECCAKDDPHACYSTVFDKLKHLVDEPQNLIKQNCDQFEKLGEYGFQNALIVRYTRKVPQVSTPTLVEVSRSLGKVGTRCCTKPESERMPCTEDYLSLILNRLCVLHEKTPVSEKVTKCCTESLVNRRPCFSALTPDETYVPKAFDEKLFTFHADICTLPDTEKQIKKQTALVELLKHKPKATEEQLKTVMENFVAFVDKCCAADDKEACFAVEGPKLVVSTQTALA
Chain of Torsin-1A-interacting protein 1 (Homo sapiens) (Q5JTV8 whole entry, looked up): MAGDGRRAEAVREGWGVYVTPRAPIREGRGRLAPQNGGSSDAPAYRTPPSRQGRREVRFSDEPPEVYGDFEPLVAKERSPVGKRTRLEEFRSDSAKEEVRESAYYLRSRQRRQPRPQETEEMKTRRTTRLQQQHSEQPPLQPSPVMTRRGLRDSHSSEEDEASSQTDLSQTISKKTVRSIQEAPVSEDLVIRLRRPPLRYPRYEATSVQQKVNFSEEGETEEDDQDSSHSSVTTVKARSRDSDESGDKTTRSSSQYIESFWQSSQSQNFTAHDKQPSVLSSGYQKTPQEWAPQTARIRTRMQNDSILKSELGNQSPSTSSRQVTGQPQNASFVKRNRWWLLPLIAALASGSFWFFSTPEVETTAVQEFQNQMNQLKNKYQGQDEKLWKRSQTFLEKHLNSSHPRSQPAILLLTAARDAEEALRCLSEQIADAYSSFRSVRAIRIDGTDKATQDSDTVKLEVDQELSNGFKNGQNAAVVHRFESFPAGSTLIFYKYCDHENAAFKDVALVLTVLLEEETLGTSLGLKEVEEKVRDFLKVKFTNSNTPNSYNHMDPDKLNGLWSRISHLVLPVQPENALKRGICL
Chain of Left-right determination factor 2 (Homo sapiens) (O00292 whole entry, looked up): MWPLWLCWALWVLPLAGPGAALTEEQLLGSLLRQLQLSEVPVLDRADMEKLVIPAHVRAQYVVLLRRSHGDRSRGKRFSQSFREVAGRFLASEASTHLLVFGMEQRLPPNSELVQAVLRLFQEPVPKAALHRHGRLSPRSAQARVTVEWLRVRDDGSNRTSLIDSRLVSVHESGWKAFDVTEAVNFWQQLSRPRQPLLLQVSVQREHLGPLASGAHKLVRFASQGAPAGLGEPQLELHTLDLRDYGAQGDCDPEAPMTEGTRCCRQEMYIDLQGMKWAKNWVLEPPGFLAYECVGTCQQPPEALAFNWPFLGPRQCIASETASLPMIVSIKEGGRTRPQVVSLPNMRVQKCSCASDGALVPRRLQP

For the molecule `C=CCC(OC(C)=O)[C@@H]1[C@@H](N(Cc2ccc(-c3cccc(C(F)(F)F)c3)o2)C(=O)c2ccc(C)cc2)c2cc(OCCCO)ccc2N1C(=O)c1ccc(-c2ccccc2)cc1` (stereo not given in full), the composite z-score in assay [1] is -0.734; in assay [3], -0.0524; in [4] it was -0.201; in assay [5] it was -0.147; in [6], -0.124; in [7], -0.16. Also, the composite z-score in assay [8] was -0.363; in assay [9], -0.178; in assay [10], -0.286; with Albumin (Bos taurus), -0.405; in [12], 0.0026; in assay [13] it was -0.115. For the same molecule, the composite z-score in [14] was 0.376; in assay [15], -0.0056; in assay [16] it was -0.0012; in the assay on Sam68 (KHDRBS1), -0.597; in [17] it was 0.031; in assay [18], 0.854. The molecule further yielded a z-score in [2] of -0.094. Moreover, the composite Z-score in assay [11] was 0.244 (inactive).

Consider `CC(=O)Nc1cc(Br)ccc1C(=O)O`, for which the composite z-score is 0.688 in assay [1]; -0.229 in assay [3]; 0.908 in [4]; 0.762 in [5]; -0.096 in assay [6]; 0.0556 in assay [7]. The composite z-score is -0.122 in assay [8]; -0.134 in assay [9]; 0.424 in [10]; 0.782 in the assay with Albumin (Bos taurus); -0.0142 in assay [12]; -0.0502 in [13]. In addition, the composite z-score in assay [14] was 0.363; in [15], 0.385; in assay [16], -0.0197; in the assay with Sam68 (KHDRBS1), 0.402; in assay [17], -0.421; in [18], 0.984. The molecule also had a z-score in assay [2] of -0.0912. The composite Z-score in [11] is -0.705 (inactive).

As to `COCCOC(=O)N1C(=O)[C@@]2(c3cc(C#CCCO)ccc31)[C@H](C(=O)NC[C@H](O)c1ccccc1)[C@H]1C(=O)O[C@H](c3ccccc3)[C@H](c3ccccc3)N1[C@@H]2c1ccc(O)cc1`, the composite z-score in [1] is 0.727; in assay [3], -0.186; in [4] it was 0.302; in assay [5], 0.262; in assay [6] it was -0.0519; in [7], -0.416. Besides, the composite z-score is -0.0784 in [8]; 1.11 in assay [9]; 0.476 in assay [10]; 0.508 with Albumin (Bos taurus); -0.0362 in [12]; -0.115 in assay [13]. Moreover, the composite z-score in assay [14] was 0.568; in [15], 0.813; in assay [16], 0.16; in the assay on Sam68 (KHDRBS1) it was 0.053; in assay [17], -0.496; in [18], 1.09. The z-score in assay [2] was -0.485. The composite Z-score in assay [11] is -0.302 (inactive).

For the molecule `CC(C)OC(=O)CC(=O)CC(O)c1ccc(C#N)cc1` (stereo not given), the composite z-score in assay [1] was 0.443; in [3] it was -0.461; in assay [4], -1.49; in [5], -1.46; in [6], -0.0405; in [7], -0.156. Moreover, the composite z-score in assay [8] was -0.397; in assay [9] it was 1.67; in [10] it was 1.75; with Albumin (Bos taurus), -0.181; in assay [12], -0.0377; in assay [13], 0.174. The composite z-score in assay [14] was 0.0258; in [15], 0.657; in [16], 0.649; in the assay on Sam68 (KHDRBS1) it was 0.438; in [17], -1.19; in assay [18] it was -0.6. For the same molecule, the z-score in assay [2] was -0.259. In assay [11], the composite Z-score is 0.0371 (inactive).

For `CC(C)CNC(=O)[C@@]1(c2ccc([N+](=O)[O-])cc2)CC(=O)N(CC23CC4CC(CC(C4)C2)C3)[C@@H]1c1ccc(CO)cc1I`, the composite z-score in assay [1] was 1.39; in assay [3] it was 0.539; in assay [4] it was 0.404; in assay [5], -0.111; in [6], -0.0587; in [7], -0.0685. Moreover, the composite z-score was -0.289 in assay [8]; 0.798 in assay [9]; 0.504 in assay [10]; -0.0275 in the assay with Albumin (Bos taurus); 0.54 in [12]; -0.0001 in assay [13]. Moreover, the composite z-score amounted to 0.259 in assay [14]; 2.03 in assay [15]; 0.451 in [16]; 1.32 in the assay on Sam68 (KHDRBS1); 0.499 in [17]; 0.974 in [18]. Moreover, in assay [2], the z-score is -3.18. Also, in assay [11], the composite Z-score was 0.493 (inactive).

Regarding `COC(=O)C(CC#Cc1ccc2c(c1)[C@]1(C(=O)N2)[C@H](C(=O)NC[C@H](O)c2ccccc2)[C@H]2C(=O)O[C@H](c3ccccc3)[C@H](c3ccccc3)N2[C@@H]1c1ccc(OCCO)cc1)C(=O)OC`, the composite z-score in [1] was found to be 1.45; in assay [3] it was 0.696; in assay [4], 1.5; in assay [5] it was 1.1; in assay [6], 0.174; in assay [7] it was 0.986. Besides, the composite z-score in [8] is 0.945; in [9] it was 0.053; in assay [10] it was 2.23; in the assay with Albumin (Bos taurus), 0.516; in assay [12] it was 1.4; in [13], 0.146. Moreover, the composite z-score in assay [14] is 0.556; in assay [15] it was 2.94; in assay [16], 0.811; with Sam68 (KHDRBS1), 1.27; in assay [17], 0.75; in assay [18], 1.02. This molecule gave a z-score in [2] of -1.95. In [11], the composite Z-score is 2.12 (inactive).
